Source: the supplement of paper PMC10849652
The full data set covers some 8,800 targets. This sample favours those with a hit. About 0.5% of all pairs of compound and target were hits.

Tests used:
Test in all cases: log2 fold change, soluble protein after heating vs DMSO (PISA); higher = thermal stabilisation; K562 lysate, 10 uM; active = over 0.2 and 3.5 SD of the protein, either way, in both replicates (recomputed)
[1] = compound: NCC(=O)Nc1ccc(-n2nc(C(F)(F)F)cc2-c2ccc3c(ccc4ccccc43)c2)cc1
Procedure, shortened: (§1)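 A 30 min treatment with 10 μM compound was applied to crude K562 extract at 1 mg/mL protein in PBS pH 7.4 with 1 mM MgCl2. Heating for 3 min spanned 48°C-58°C, after which aliquots were pooled, adjusted to 0.5% NP-40 at 4°C and spun at 21,000xg for 90 min. TMTpro 16plex LC-MS/MS of the supernatant, with channel sums equalised, gave values recorded as log-two fold change in thermal stability against solvent controls, from duplicates.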

vorinostat = compound: O=C(CCCCCCC(=O)Nc1ccccc1)NO [vorinostat]
Procedure, shortened: as §1

silmitasertib = compound: O=C(O)c1ccc2c(c1)nc(Nc1cccc(Cl)c1)c1ccncc12 [silmitasertib]
Procedure, shortened: as §1

[2] = compound: O=C1NC(=O)C(c2cnc3ccccn23)=C1c1cn2c3c(cc(F)cc13)CN(C(=O)N1CCCCC1)CC2
Procedure, shortened: as §1

entospletinib = compound: c1cn2cc(-c3ccc4cn[nH]c4c3)nc(Nc3ccc(N4CCOCC4)cc3)c2n1 [entospletinib]
Procedure, shortened: as §1

Measured: log2 fold change

TUBGCP4 (UniProt Q9UGJ1)
active: vorinostat -0.219
inactive: [1] -0.11 | silmitasertib 0.003 | [2] 0.02 | entospletinib 0.038

TMEM177 (UniProt Q53S58)
Chain of UniProt Q53S58 (Q53S58 whole entry, looked up): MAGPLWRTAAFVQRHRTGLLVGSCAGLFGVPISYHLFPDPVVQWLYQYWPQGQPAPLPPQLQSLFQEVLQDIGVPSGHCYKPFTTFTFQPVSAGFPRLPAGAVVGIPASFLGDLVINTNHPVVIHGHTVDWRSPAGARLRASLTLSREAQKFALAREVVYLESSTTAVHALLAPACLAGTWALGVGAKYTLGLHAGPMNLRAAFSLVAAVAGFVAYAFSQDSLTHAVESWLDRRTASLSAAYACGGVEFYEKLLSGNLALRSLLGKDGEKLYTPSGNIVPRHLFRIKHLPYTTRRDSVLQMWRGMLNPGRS
inactive: [1] -0.183 | vorinostat -0.012 | silmitasertib -0.035 | [2] 0.034 | entospletinib 0.005

UBR3 isoform 4 (UniProt Q6ZT12)
Chain of UniProt Q6ZT12 (Q6ZT12 whole entry, looked up): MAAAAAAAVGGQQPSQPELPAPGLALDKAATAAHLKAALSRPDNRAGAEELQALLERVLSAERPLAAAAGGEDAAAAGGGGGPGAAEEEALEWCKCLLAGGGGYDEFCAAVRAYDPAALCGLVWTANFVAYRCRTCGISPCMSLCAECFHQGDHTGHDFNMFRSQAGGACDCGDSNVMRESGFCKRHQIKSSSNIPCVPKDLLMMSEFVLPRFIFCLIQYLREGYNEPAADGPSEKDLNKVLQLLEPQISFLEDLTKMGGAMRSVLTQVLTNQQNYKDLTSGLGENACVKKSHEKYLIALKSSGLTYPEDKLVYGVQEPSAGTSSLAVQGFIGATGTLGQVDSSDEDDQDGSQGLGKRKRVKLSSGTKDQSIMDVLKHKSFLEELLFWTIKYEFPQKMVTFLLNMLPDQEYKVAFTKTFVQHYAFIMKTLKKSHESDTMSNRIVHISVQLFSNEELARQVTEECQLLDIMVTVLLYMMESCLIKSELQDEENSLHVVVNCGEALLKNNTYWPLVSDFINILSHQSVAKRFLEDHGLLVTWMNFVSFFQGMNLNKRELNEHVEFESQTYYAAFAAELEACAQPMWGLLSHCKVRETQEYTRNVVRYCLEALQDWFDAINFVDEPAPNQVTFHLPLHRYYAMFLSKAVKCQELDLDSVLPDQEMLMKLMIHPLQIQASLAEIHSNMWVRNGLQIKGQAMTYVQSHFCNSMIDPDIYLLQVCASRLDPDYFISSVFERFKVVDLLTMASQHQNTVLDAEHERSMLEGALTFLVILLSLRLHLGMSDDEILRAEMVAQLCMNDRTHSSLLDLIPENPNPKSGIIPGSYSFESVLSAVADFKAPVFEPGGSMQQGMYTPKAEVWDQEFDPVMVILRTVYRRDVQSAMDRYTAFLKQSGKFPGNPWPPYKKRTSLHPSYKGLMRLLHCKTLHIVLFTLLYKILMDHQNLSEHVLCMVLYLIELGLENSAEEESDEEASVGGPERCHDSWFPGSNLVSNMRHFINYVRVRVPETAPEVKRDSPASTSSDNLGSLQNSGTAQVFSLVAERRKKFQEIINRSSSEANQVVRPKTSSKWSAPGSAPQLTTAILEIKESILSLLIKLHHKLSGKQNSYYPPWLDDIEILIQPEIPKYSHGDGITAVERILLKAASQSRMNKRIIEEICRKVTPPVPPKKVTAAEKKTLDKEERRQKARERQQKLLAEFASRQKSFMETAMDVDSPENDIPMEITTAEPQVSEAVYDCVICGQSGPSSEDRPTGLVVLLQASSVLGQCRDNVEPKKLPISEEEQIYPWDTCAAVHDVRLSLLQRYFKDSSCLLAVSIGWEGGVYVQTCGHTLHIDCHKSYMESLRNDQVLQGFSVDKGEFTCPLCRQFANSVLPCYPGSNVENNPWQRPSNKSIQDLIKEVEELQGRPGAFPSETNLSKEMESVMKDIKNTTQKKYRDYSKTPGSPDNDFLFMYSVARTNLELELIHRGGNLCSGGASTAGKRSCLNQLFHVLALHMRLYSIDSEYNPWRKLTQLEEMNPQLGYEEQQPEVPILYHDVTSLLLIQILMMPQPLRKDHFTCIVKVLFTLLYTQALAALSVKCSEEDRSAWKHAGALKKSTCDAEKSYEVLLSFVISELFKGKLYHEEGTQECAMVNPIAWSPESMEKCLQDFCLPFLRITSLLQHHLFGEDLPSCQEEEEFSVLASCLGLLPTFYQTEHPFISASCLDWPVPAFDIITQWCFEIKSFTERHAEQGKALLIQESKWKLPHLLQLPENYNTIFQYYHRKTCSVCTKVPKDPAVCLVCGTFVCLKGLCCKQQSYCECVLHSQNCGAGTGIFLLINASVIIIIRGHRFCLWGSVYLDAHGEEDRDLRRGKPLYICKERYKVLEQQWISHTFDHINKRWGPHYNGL
active: vorinostat -0.43
inactive: [1] -0.011 | silmitasertib 0.023 | [2] -0.005 | entospletinib -0.003

TTK (UniProt P33981)
Chain of UniProt P33981 (P33981 whole entry, looked up): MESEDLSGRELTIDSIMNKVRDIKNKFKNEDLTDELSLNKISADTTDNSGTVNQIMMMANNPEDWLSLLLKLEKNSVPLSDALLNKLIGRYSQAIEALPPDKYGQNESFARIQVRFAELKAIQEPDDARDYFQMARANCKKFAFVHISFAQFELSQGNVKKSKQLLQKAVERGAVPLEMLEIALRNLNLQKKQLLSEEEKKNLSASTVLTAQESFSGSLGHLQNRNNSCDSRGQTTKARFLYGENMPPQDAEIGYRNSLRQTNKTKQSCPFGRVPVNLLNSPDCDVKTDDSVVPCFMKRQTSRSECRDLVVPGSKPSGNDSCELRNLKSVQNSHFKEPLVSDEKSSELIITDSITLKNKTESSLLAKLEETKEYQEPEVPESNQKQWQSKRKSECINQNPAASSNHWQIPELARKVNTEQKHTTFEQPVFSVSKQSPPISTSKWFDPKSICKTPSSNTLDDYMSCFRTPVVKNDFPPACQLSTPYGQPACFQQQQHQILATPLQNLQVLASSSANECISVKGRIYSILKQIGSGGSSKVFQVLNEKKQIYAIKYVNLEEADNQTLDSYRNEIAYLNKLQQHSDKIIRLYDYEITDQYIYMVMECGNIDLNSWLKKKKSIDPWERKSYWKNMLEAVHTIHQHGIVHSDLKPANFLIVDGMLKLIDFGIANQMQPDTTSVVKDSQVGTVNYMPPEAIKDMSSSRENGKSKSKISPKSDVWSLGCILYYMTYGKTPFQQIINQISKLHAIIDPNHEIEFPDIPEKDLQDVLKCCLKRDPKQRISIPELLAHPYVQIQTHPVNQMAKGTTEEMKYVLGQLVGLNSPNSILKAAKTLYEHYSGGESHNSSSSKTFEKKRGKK
inactive: [1] -0.009 | vorinostat -0.183 | silmitasertib 0.004 | [2] -0.03 | entospletinib -0.039

TPM4 (UniProt P67936)
Chain of UniProt P67936 (P67936 whole entry, looked up): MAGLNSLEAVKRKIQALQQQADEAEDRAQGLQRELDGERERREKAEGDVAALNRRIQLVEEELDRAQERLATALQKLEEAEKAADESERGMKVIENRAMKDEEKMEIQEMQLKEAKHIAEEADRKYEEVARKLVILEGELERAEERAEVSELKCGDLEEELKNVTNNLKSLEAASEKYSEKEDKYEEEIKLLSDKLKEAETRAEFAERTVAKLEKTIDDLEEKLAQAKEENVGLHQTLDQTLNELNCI
inactive: [1] -0.001 | vorinostat 0.166 | silmitasertib -0.018 | [2] -0.023 | entospletinib 0.048

TYMS (UniProt P04818)
Chain of UniProt P04818 (P04818 whole entry, looked up): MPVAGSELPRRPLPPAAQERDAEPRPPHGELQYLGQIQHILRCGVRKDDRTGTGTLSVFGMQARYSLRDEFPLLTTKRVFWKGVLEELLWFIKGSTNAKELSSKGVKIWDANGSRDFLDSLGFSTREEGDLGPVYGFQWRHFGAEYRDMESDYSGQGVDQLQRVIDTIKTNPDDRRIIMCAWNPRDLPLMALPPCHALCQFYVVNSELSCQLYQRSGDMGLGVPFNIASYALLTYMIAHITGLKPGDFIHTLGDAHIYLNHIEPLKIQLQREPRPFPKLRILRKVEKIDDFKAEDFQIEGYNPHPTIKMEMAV
inactive: [1] -0.02 | silmitasertib 0.009 | [2] -0.005 | entospletinib 0.031
active: vorinostat -0.231

UCHL5 isoform 3 (UniProt Q9Y5K5)
Chain of UniProt Q9Y5K5 (Q9Y5K5 whole entry, looked up): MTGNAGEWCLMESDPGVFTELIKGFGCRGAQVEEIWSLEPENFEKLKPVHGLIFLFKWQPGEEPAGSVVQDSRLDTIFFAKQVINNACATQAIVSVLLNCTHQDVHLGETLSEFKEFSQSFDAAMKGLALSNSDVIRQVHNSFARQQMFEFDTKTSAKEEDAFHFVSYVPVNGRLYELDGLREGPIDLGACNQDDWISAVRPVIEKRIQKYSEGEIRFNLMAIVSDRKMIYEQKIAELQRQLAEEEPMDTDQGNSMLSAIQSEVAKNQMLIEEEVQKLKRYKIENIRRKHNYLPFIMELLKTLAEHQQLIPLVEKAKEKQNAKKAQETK
inactive: [1] 0.004 | vorinostat -0.081 | silmitasertib 0 | [2] -0.009 | entospletinib -0.003

TIMELESS (UniProt Q9UNS1)
inactive: [1] 0 | silmitasertib 0.018 | [2] 0.062 | entospletinib 0.017
active: vorinostat -0.412

TRIM33 isoform 2 (UniProt Q9UPN9)
Chain of UniProt Q9UPN9 (Q9UPN9 whole entry, looked up): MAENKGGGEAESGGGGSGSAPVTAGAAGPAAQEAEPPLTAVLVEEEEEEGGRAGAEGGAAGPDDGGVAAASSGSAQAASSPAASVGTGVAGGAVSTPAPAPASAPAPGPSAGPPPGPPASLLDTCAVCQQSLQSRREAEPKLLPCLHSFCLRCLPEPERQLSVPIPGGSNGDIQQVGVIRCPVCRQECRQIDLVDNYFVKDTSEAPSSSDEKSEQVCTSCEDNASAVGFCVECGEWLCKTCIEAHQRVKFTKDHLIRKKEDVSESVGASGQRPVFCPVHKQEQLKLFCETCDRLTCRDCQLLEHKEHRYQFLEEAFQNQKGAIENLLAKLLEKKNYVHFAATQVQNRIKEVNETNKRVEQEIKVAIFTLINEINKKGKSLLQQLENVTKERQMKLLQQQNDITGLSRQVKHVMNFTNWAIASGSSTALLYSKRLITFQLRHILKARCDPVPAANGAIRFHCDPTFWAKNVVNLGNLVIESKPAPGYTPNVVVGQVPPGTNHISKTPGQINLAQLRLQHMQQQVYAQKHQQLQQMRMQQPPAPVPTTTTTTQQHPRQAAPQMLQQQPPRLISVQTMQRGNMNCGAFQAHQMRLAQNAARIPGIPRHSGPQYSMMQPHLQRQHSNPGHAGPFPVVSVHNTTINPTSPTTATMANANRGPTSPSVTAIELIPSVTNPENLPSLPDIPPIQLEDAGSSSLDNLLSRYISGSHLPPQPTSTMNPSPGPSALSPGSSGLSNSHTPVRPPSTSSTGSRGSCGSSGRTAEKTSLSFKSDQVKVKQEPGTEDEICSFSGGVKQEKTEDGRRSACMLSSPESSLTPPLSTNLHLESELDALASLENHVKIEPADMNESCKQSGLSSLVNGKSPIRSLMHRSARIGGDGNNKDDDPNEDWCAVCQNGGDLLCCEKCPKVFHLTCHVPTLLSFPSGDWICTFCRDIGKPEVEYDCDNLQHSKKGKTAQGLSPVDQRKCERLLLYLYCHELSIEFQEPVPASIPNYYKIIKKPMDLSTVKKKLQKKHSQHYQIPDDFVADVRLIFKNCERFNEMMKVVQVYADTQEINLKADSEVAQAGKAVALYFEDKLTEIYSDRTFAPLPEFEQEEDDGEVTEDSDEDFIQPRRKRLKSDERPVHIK
inactive: [1] -0.005 | silmitasertib -0.026 | [2] -0.04 | entospletinib -0.024
active: vorinostat -0.393
